Assay outcomes deposited in PubChem BioAssay by National Center for Advancing Translational Sciences (NCATS).
Cycloheximide cs: Cycloheximide Counterscreen for Small Molecule Inhibitors of Shiga Toxin; max response, %; cell reporter, cycloheximide protein synthesis inhibition counterscreen; AID 2314, 2010; 300,000 tested, 12% active; in the data active = max response mostly above about 13%, no sharp cut-off; inactive = mostly below about 14%; also: read at 38.3 µM for the half of the compounds with a filed dose; 0% is about no effect
NS1 function inh: qHTS Assay for Inhibitors of Influenza NS1 Protein Function | Potency, µM (series often up to 46.1 µM), for the others: at the highest dose activity, positive = more growth | 270,000 tested, 0.4% active; calls by dose curve; also: potency is read from the fitted curve at half-maximal effect; actives are rising curves; nearly all actives have a fitted effect of over 50% in size
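A cell-based growth assay was used: compounds that relieve NS1-induced slow growth of budding yeast raise OD600. Assay medium was yeast nitrogen base with ammonium sulphate and -URA supplement, pH 6.0, with 2% galactose.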
Shiga inhibitor: A qHTS for Small Molecule Inhibitors of Shiga Toxin; 290,000 tested, 9.2% active; Vero cells, Shiga toxin protein synthesis inhibition reporter; AID 2315, 2010; inhibition, % at 38.7 µM; in the data active = inhibition mostly above about 28%, no sharp cut-off; inactive = mostly below about 43%; also: 0% is about no effect
Pf growth 96h: Primary qHTS for delayed death inhibitors of the malarial parasite plastid, 96 hour incubation. P. falciparum luciferase reporter growth, 96 h. Potency, µM (series often up to 28.7 µM), without a hit: at the highest dose activity change, negative = inhibition, usual class: inhibitors. 320,000 tested, 6.9% active. AID 504834, 2011; also: potency is read from the fitted curve at half-maximal effect; % is scaled to controls: 0 for no effect and ±100 for the full control effect
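96 h incubation, 37 C, 5% CO2, of luciferase-reporter P. falciparum-infected RBCs (2% hematocrit, 0.05% parasitemia final) with test compounds; endpoint luminescence.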
Pf growth 48h: Primary qHTS for delayed death inhibitors of the malarial parasite plastid, 48 hour incubation | P. falciparum luciferase growth in erythrocytes, 48 h | 310,000 tested, 5.9% active | Potency, µM (titrated, usually from 28.7 µM), without a hit: at the top dose activity change, negative = inhibition, usual class: inhibitors; also: potency is read from the fitted curve at half-maximal effect; % is scaled to controls: 0 for no effect and ±100 for the full control effect
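Here the parasites carry a stable luciferase gene and grow inside erythrocytes in Albumax-based RPMI medium with compound for one erythrocytic cycle. Activity is scored as loss of luminescent signal.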
The depositor's hits bear a star; ? = inconclusive; . = not tested or not shown. Sampled rows, rich in hits. Any-hit rate of the full collection: about 21%. Unless noted, calls follow the shape of the dose curve; as a rule, active = well fitted inhibition curve with a large enough effect; inconclusive = small, poorly fitted or top-dose-only effect, or another doubt; inactive = no such curve, though single readings can be large or run the other way.

SMILES	Cycloheximide cs	NS1 function inh	Shiga inhibitor	Pf growth 96h	Pf growth 48h
CSc1ccc(/C=N/n2c(COc3ccccc3)n[nH]c2=S)cc1	2	7%	-12	14%	-15%
CCNS(=O)(=O)c1ccc(NC(=O)Nc2ccccc2OC)cc1	9.5*	2%	4	10%	26%
O=C(CCC1CCCCC1)Nc1nnc(C(F)(F)F)s1	4	-2%	5	?	52%
CC(C)CCNC(=O)c1cn(C)c2ccc(S(=O)(=O)N3CCCC3)cc2c1=O	-10	3%	3	?	-12%
Cc1[nH]c2ccc(C(=O)NCc3ccccn3)cc2c1C	29*	-4%	55*	?	-22%
COc1ccc(NC(=O)CCN2C(=O)C3C4CCC(C4)C3C2=O)cc1 (centres undefined)	17*	?	38	0%	17%
Cc1c(NC(=O)CN2CCN(C(c3ccccc3)c3ccccc3)CC2)c(=O)n(-c2ccccc2)n1C	-1	-8%	-13	-9%	10µM*
COc1ccc(Cc2nc(-c3ccccc3)no2)cc1	36*	-20%	42*	2%	-13%
O=C(CCC(=O)N1CCOc2ccccc21)NC1CCCCCC1	6.6*	-5%	13	9%	-14%
Cc1nn(CC(=O)NC(C)C(C)C)c(C)c1S(=O)(=O)N1CCCCC1 (centres undefined)	.	.	.	0%	-19%
CC(C)c1ccc(N2C(=O)CC(Sc3nc4ccccc4o3)C2=O)cc1 (centres undefined)	15*	-5%	10	?	37%
CN(CC(=O)N1CCN(c2ccc(F)cc2)CC1)S(=O)(=O)c1ccc(F)cc1	14	-4%	33*	?	6%
O=C(Cn1cc(SCc2ccc(Cl)cc2)c2ccccc21)N1CCOCC1	26*	-32%	32*	?	11%
COc1ccc(CCNC(=O)c2cccs2)cc1	32*	-18%	48*	?	?
Cc1cc(C)c2[nH]c(=O)c(C(c3nnnn3Cc3ccc4c(c3)OCO4)N3CCC(C)CC3)cc2c1 (centres undefined)	-2	-12%	-5	.	13µM*
Cc1c2cnn(CC(=O)O)c(=O)c2c(C)n1Cc1ccccc1	-8	2%	-13	-89%	.
Cc1cc(Nc2ccc(F)c(Cl)c2)n2ncnc2n1	-4	4%	-2	?	?
COC(=O)C1CC(c2ccc(Cl)cc2)=NO1 (centres undefined)	-4	.	-16	-1%	2%
O=Cc1c(-c2ccccc2)cc2oc3ccccc3cc1-2	40*	0%	72*	172%	.
O=C(Nc1ccc(Br)cn1)c1cccc(-c2cc3ccccc3oc2=O)c1	41*	13%	49*	132%	163%
O=[N+]([O-])c1cccnc1N1CCCCC1	-1	-3%	-6	112%	20%
COc1ccc(NC(C)=O)cc1NC(=O)CSc1nnc(-c2ccncc2)n1C	2	5%	3	-9%	7%
CCc1ccc(C(=O)Cc2cc3cccc(OC)c3oc2=O)cc1	28*	-1%	64*	68%	24%
CN1CCC(N(C)S(=O)(=O)c2ccc(NC(=O)Cc3ccc(F)cc3)cc2)CC1	.	.	.	?	-4%
Cc1ccc(Nc2nc3ccc(Cl)cc3n3cnnc23)cc1F	-2	-4%	-7	?	10µM*
O=C(Nc1cccc(S(=O)(=O)N2CCCC2)c1)c1cccnc1	-2	16%	-31	19%	3%
S=C(NCCc1ccccn1)Nc1ccc(Cl)cc1Cl	14*	-2%	42	26%	1%
CCCc1n(CC(O)COC2CCCCC2)c2ccccc2[n+]1C (centres undefined)	-2	-3%	-16	-2%	4.1µM*
COCCNC(=O)CN1CCC(NC(=O)c2ccco2)CC1	22*	-1%	50	20%	20%
